Screens (PubChem BioAssay)
Shown are actives, neighbours in structure and some others; about 3.3% of the full set was active somewhere.
Tau fil binding – binders of human tau filaments; AID 596; actives 2% (n = 71,000); recombinant tau filaments, thioflavin S fluorescence, 15 h; filaments grown with octadecylsulfate alongside compound; Potency, µM (highest dose often 57.1 µM), inactives show at the top dose activity change, negative = inhibition; P10636;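 also: potency is read from the fitted curve at half-maximal effect; % is scaled to controls: 0 for no effect and ±100 for the full control effect; actives lower thioflavin S fluorescence by blocking filaments or displacing dye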
Target sequence (P10636 whole entry, looked up): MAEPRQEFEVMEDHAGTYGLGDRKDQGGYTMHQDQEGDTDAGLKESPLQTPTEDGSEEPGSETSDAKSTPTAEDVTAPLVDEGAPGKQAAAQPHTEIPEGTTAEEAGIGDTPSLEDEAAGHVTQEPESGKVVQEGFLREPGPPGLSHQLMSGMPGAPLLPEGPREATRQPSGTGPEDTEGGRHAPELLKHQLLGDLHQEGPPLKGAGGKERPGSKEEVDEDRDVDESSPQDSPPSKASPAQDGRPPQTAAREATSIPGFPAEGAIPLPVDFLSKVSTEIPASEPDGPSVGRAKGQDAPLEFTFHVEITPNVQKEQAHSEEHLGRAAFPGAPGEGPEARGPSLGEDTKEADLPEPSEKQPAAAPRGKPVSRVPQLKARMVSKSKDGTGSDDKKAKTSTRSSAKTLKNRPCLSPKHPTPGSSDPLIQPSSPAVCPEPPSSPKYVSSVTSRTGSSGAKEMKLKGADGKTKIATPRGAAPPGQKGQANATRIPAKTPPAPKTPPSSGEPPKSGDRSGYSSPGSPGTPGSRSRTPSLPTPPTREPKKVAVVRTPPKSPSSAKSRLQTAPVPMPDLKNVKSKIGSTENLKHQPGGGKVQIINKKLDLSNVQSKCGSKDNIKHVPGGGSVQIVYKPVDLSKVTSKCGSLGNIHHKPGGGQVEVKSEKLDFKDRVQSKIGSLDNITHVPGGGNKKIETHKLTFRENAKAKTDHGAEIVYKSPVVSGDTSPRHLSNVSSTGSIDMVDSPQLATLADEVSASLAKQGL
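Recombinant tau protein (human, 1 uM final) plus 30 uM ODS in HEPES pH 7.4 with NaCl, DTT and thioflavine S. Compound present from the start; fluorescence at 510 nm after 15 h, 37 C.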
DNA Pol III inh – DNA polymerase III holoenzyme inhibition | reconstituted DNA polymerase III holoenzyme replication, biochemical | Potency, µM (top dose mostly 57.1 µM), without a hit: at the top dose activity change, negative = inhibition | AID 603 | actives 0.25% (n = 71,000); also: potency is read from the fitted curve at half-maximal effect; % is scaled to controls: 0 for no effect and ±100 for the full control effect
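Reconstituted *E. coli* holoenzyme (0.35 nM Pol III, 1 nM beta, 154 nM SSB, 2 nM primase) was preincubated with compound for 15 min at RT. Synthesis on 1.4 nM ssM13Gori ran 35 min, then was stopped with PicoGreen/EDTA and read as dsDNA fluorescence.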
15-hLO inh – blocks human 15-lipoxygenase activity; P16050; Potency, µM (top dose mostly 57.1 µM), for the others: top-dose activity change, negative = inhibition, most hits filed as inhibitors; actives 1.4% (n = 74,000); purified 15hLO-1, xylenol orange hydroperoxide absorbance; AID 887; also: potency is read from the fitted curve at half-maximal effect; % is scaled to controls: 0 for no effect and ±100 for the full control effect; nearly all actives have a fitted effect of over 55% in size
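Readout: Fe(III)-xylenol orange absorbance, 573-to-405 nm ratio as reaction progress. Enzyme 40 nM purified human 15hLO-1, substrate 50 uM arachidonic acid, 6 min RT after 15 min compound preincubation; Hepes pH 7.5 buffer with Triton X-100.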
TsaE inh – displaces an ADP probe from E. coli YjeE (TsaE); P0AF67; purified YjeE enzyme, qHTS inhibition assay; Potency, µM; actives 0.05% (n = 71,000); AID 605
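Purified YjeE (10 uM) with BODIPY Texas Red-labeled ADP probe (2 uM); compounds pin-transferred, 15 min at room temperature. Binding inhibition read as decreased fluorescence polarization; ADP titration as control.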
Hsp90 Hop PPI – changes Hsp90-Hop TPR2A binding signal, up or down; AID 595; AlphaScreen TPR2A-His6 binding biotin-Hsp90 C-terminal peptide; actives 0.44% (n = 71,000); Potency, µM (series often up to 57 µM), for the others: at the highest dose activity change, negative = inhibition; active = well fitted curve in either direction with a large enough effect; inconclusive = small, poorly fitted or top-dose-only effect, or another doubt; also: potency is read from the fitted curve at half-maximal effect; % is scaled to controls: 0 for no effect and ±100 for the full control effect
Numbers without * were called inactive; [ ] = another dose, or the depositor's remark. Unless noted, calls follow the shape of the dose curve; as a rule, active = well fitted curve in the direction sought with a large enough effect; inconclusive = small, poorly fitted or top-dose-only effect, or another doubt; inactive = no such curve, though single readings can be large; an effect the other way counts as inactive or inconclusive.

What do the screens show for `O=C1CCCC=C1[C@@H](O)C1CCCCC1`?
15-hLO inh: 0%[11.4 µM]

How did Cc1ccc2nsnc2c1S(=O)(=O)Nc1cccc2nsnc12 do in these assays?
Tau fil binding: -21%; DNA Pol III inh: -1%; 15-hLO inh: -26%; TsaE inh: inactive; Hsp90 Hop PPI: -9%

Results for COc1ccc(C2C3=C(CC(C)(C)CC3=O)Oc3ncn(CC(C)C)c(=N)c32)cc1 (stereo not drawn) ?
Tau fil binding: 4µM*; DNA Pol III inh: -1%; 15-hLO inh: 0%; TsaE inh: inactive; Hsp90 Hop PPI: -9%

How did O=c1cc(-c2ccccc2)oc2ccccc12 do in these assays?
Tau fil binding: -20%; DNA Pol III inh: -4%; 15-hLO inh: -25%; TsaE inh: inactive; Hsp90 Hop PPI: 2%

Results for O=C1C(=O)N(Cc2ccc(Cl)c(Cl)c2)c2ccccc21 ?
Tau fil binding: 32µM*; DNA Pol III inh: 2%; 15-hLO inh: 10µM*; TsaE inh: inactive; Hsp90 Hop PPI: -3%

How did COc1ccc(-c2nc3cnc(N4CCNCC4)nc3n(Cc3cccc(OC)c3)c2=O)cc1 do in these assays?
Tau fil binding: 178%; DNA Pol III inh: 2%; 15-hLO inh: -12%; TsaE inh: inactive; Hsp90 Hop PPI: inconclusive

Results for COc1cc(C(=O)Nc2nc(-c3cccs3)cs2)cc(OC)c1OC ?
Tau fil binding: 32%; DNA Pol III inh: -8%; 15-hLO inh: 16µM*; TsaE inh: inactive; Hsp90 Hop PPI: -2%

Results for O=C(NCCN1CCN(c2ccccc2)CC1)c1cccn2c(=O)c3cc(Cl)ccc3nc12 ?
Tau fil binding: 16µM*; DNA Pol III inh: 0%; 15-hLO inh: -5%; TsaE inh: inactive; Hsp90 Hop PPI: -2%

How did COc1ccc(S(=O)(=O)Nc2c(C(=O)O)[nH]c3ccccc23)c(OC)c1 do in these assays?
Tau fil binding: -9%; DNA Pol III inh: -1%; 15-hLO inh: -2%; TsaE inh: inactive; Hsp90 Hop PPI: -7%

How did Cn1cc(C2NC(=O)c3c(sc4c3CCCC4)N2)c2ccccc21 (stereo not drawn) do in these assays?
Tau fil binding: 3.2µM*; DNA Pol III inh: 1%; 15-hLO inh: -15%; TsaE inh: inactive; Hsp90 Hop PPI: -9%

How did c1cc2c(cc1Nc1nc(-c3ccc4c(c3)OCO4)cs1)OCCO2 do in these assays?
Tau fil binding: 25µM*; DNA Pol III inh: -4%; 15-hLO inh: -30%; TsaE inh: inactive; Hsp90 Hop PPI: -17%

How did CCCn1c(-c2ccc(F)cc2)nc2c(N3CCC(N(C)C)C3)nc(C)nc21 (stereo not drawn) do in these assays?
Tau fil binding: 18%; DNA Pol III inh: -2%; 15-hLO inh: 5%; TsaE inh: inactive; Hsp90 Hop PPI: -4%

Results for N#Cc1c(-c2ccccc2)cc(-c2ccco2)c(C#N)c1N ?
Tau fil binding: 43%; DNA Pol III inh: -6%; 15-hLO inh: 7.9µM*; TsaE inh: inactive; Hsp90 Hop PPI: inconclusive

Results for Nc1ccccc1C(=O)C[C@@H](N)C(=O)O ?
Tau fil binding: 40µM*; DNA Pol III inh: 3%; TsaE inh: inactive; Hsp90 Hop PPI: inconclusive

What do the screens show for `Cc1nc(NC2CCCCC2)c2nc(-c3ccccc3)n(CCN3CCCC3)c2n1`?
Tau fil binding: -19%; DNA Pol III inh: 0%; 15-hLO inh: -6%; TsaE inh: inactive; Hsp90 Hop PPI: -6%

How did CCCCOc1ccc(-c2ncc(Cl)cn2)cc1 do in these assays?
Tau fil binding: 15%[11.4 µM]; DNA Pol III inh: 4%[11.4 µM]; 15-hLO inh: 1%[11.4 µM]; TsaE inh: inactive; Hsp90 Hop PPI: 4%[11 µM]

Results for N[C@@H](Cc1c[nH]c2ccccc12)C(=O)NCC(=O)O ?
Tau fil binding: inconclusive; DNA Pol III inh: -4%; TsaE inh: inactive; Hsp90 Hop PPI: -4%

How did COc1ccc(Nc2ncc3nc(-c4cccs4)c(=O)n(Cc4cccc(OC)c4)c3n2)cc1 do in these assays?
Tau fil binding: 5%; DNA Pol III inh: -6%; 15-hLO inh: -7%; TsaE inh: inactive; Hsp90 Hop PPI: -2%

Results for COc1cccc(OC)c1-c1nn2c(-c3cc(-c4ccccc4)n[nH]3)nnc2s1 ?
Tau fil binding: inactive; DNA Pol III inh: 13µM*; 15-hLO inh: -11%; TsaE inh: inconclusive; Hsp90 Hop PPI: -8%

What do the screens show for `CCOc1ccc(-c2cc(C(=O)NCCCN3CCN(CC)CC3)c3ccccc3n2)cc1`?
Tau fil binding: 10%; DNA Pol III inh: -2%; 15-hLO inh: -8%; TsaE inh: inactive; Hsp90 Hop PPI: -3%

What do the screens show for `CCCCC=O`?
Tau fil binding: 8%; DNA Pol III inh: -1%; 15-hLO inh: 1%; TsaE inh: inactive; Hsp90 Hop PPI: -1%

Results for CCOC(=O)c1ccc2c(c1)C1C=CCC1C(C(=O)O)N2 (stereo not drawn) ?
Tau fil binding: inconclusive; DNA Pol III inh: 16µM*; 15-hLO inh: inconclusive; TsaE inh: inactive; Hsp90 Hop PPI: -21%

Results for C[C@@H]1[C@H](O)[C@@H](C)/C=C/C=C/C=C/C=C/C=C/C=C/C=C/[C@H](O[C@@H]2O[C@H](C)[C@@H](O)[C@H](N)[C@@H]2O)C[C@@H]2O[C@](O)(C[C@@H](O)C[C@@H](O)[C@H](O)CC[C@@H](O)C[C@@H](O)CC(=O)O[C@H]1C)C[C@H](O)[C@H]2C(=O)O ?
Tau fil binding: inconclusive; DNA Pol III inh: -2%; 15-hLO inh: 2%; TsaE inh: inactive; Hsp90 Hop PPI: -5%

How did CCCCn1c2nc3ccccc3nc2c2c(=N)oc(C)nc21 do in these assays?
Tau fil binding: 285%; DNA Pol III inh: -7%; 15-hLO inh: -1%; TsaE inh: inactive; Hsp90 Hop PPI: 3%

Results for COC(=O)[C@@H]1C[C@H]1[C@@H](NC(=O)OCc1ccccc1)c1ccccc1 ?
Tau fil binding: -3%; DNA Pol III inh: -12%; TsaE inh: inactive; Hsp90 Hop PPI: -3%

Results for COc1ccc(-c2cc(C(F)(F)F)nc(N3CCCCCC3)n2)cc1 ?
Tau fil binding: 3%; DNA Pol III inh: 10%; 15-hLO inh: -25%; TsaE inh: inactive; Hsp90 Hop PPI: 25µM*

Results for N#C/C(=C\c1ccc(O)c(O)c1)C(=O)OCCc1cccs1 ?
Tau fil binding: -29%; DNA Pol III inh: -5%; 15-hLO inh: inconclusive; TsaE inh: inactive; Hsp90 Hop PPI: 4µM*

Results for COC(=O)c1c(C)nn(-c2ccccc2)c1N ?
Tau fil binding: -11%; DNA Pol III inh: -1%; 15-hLO inh: 5%; TsaE inh: inactive; Hsp90 Hop PPI: 0%

Results for CCN(CCCNC(=O)CCCN1C(=O)COc2ccc(C)cc21)c1cccc(C)c1 ?
Tau fil binding: 16µM*; DNA Pol III inh: -2%; 15-hLO inh: inconclusive; TsaE inh: inactive; Hsp90 Hop PPI: -13%

What do the screens show for `CC(=O)OCC1OC(C#CCC2CCCCC2)C=CC1OC(C)=O` (stereo not drawn)?
15-hLO inh: 9%[11.4 µM]

Results for CCOc1cc(C)c(S(=O)(=O)NC2CCCCC2)cc1C ?
Tau fil binding: 10µM*; DNA Pol III inh: -2%; 15-hLO inh: -18%; TsaE inh: inactive; Hsp90 Hop PPI: 0%

What do the screens show for `O=C1NC(c2ccccn2)Nc2sc3c(c21)CCC3` (stereo not drawn)?
Tau fil binding: 21%; DNA Pol III inh: -1%; 15-hLO inh: 14%; TsaE inh: inactive; Hsp90 Hop PPI: 32µM*
